Assay outcomes as filed in PubChem.
In the library only some 1.2% were active in any assay of this set; here they are far more common.
RGS16-Gao = modulators of RGS16 binding to Galphao, primary screen, biochemical, human proteins, multiplexed bead flow cytometry. actives 0.38% (n = 220,000). Regulator of G-protein signaling 16 (Homo sapiens) + Guanine nucleotide-binding protein …. bead-based flow cytometry RGS16-Galphao binding, fluorescence; actives lie on both sides. binding response (% of control), % at 10 µM;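 note: Galphao activated by GDP with aluminum fluoride before binding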
Target sequence (O15492 whole entry, looked up): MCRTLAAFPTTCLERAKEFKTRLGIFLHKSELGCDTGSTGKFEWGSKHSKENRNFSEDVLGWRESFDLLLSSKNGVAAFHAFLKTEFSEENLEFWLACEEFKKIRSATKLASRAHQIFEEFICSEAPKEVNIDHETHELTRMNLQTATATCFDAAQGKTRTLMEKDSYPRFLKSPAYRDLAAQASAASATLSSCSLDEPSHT
Target sequence (P09471 whole entry, looked up): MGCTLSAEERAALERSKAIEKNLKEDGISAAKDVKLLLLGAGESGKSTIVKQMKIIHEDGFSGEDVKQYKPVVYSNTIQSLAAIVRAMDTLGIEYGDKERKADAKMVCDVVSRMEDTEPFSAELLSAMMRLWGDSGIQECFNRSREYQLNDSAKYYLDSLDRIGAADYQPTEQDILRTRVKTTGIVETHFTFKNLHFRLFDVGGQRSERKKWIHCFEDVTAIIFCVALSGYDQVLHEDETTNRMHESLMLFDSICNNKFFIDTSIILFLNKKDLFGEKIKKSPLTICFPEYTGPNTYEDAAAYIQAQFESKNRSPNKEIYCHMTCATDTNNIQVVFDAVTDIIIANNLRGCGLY
GSH bead fluor = compound fluorescence on glutathione beads, profiling panel, artefact control, biophysical, 488/530 nm, flow cytometry; GSH beads flow cytometry, compound fluorescence 488/530 nm; stronger effect = higher value; fluorescence (KMESF) at 10 µM; actives 0.25% (n = 190,000); AID 1776, 2009; in the data active = fluorescence above about 89;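 note: glutathione beads carrying GST-tagged Bcl family fusion proteins plus one bare bead set; values are compound well signal with DMSO vehicle wells as background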
RGS7-Gao = RGS7-Galphao binding modulators, primary screen, biochemical, multiplexed bead flow cytometry. AID 1439, 2008. actives 0.35% (n = 220,000). Guanine nucleotide-binding protein G(o) subunit alpha (Homo sapiens), P09471. actives lie on both sides. binding response (% of control), % at 10 µM; in the data active = binding response below about 49% or above about 150%; inconclusive = no clear call, values can overlap the other calls; inactive = in between;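 note: fluorescent Galphao held in activated GDP-AlF4 state binding bead-coupled RGS7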
RGS8-Gao reg = RGS8-Galphao binding modulators, primary screen, biochemical, multiplexed bead flow cytometry. response (percent of control binding), % at 10 µM. actives lie on both sides. actives 0.34% (n = 220,000); in the data active = response below about 60% or above about 140%; inactive = in between;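 note: Galphao activated as the GDP aluminium fluoride complex binding bead-coupled RGS8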
RGS4-Gao reg = modulators of RGS4 binding to Galphao, primary screen, biochemical, multiplexed bead flow cytometry; actives 0.33% (n = 220,000); AID 1415, 2008; Guanine nucleotide-binding protein G(o) subunit alpha (Homo sapiens), P09471; actives lie on both sides; binding response (% of control), % at 10 µM; in the data active = binding response below about 49% or above about 150%; inactive = in between;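 note: fluorescent Galphao activated with aluminum fluoride binding bead-coupled RGS4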
Avidin bead fluor = green autofluorescence of compounds with avidin beads – biophysical, 488/530 nm, flow cytometry, artefact control, profiling panel; actives 0.38% (n = 220,000); compound fluorescence 488/530 nm; stronger effect = higher value; fluorescence (KMESF) at 10 µM; in the data active = fluorescence above about 47
RGS4-Gao HTS = modulators of RGS–Galpha-o binding, primary screen, biochemical, multiplexed beads, flow cytometry, RGS4/7/8/16/19. shares compounds with RGS16-Gao. multiplexed bead flow cytometry. RGS4–Galpha-o binding response, % at 10 µM. actives 99% (n = 1,600);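 note: fluorescently labeled Galpha-o bound to GDP with aluminium fluoride binding biotinylated RGS beads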
Avidin counter = disruption of biotin probe capture by avidin, counter-screen for RGS protein interaction modulators, biochemical, flow cytometry, bead-based; inhibition, % at 10 µM; streptavidin beads, fluorescein-biotin binding; 1,700 tested, under 10 active; shares compounds with RGS16-Gao;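 active = inhibition above 50%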;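 note: median green fluorescence of gated singlet beads compared with DMSO control wells; 0% = DMSO wells and 100% = complete loss of bead fluorescence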
RGS8-Gao single = RGS8-Galphao binding modulators, confirmation, biochemical, multiplexed bead flow cytometry, single concentration; shares compounds with RGS16-Gao; bead-based flow cytometry RGS8-Galphao binding, fluorescence; actives lie on both sides; binding response (% of control), % at 10 µM; actives 3% (n = 1,700); AID 1836, 2009; in the data active = binding response below about 72% or above about 130%; inactive = in between;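 note: Galphao activated as GDP AlF4 complex before binding bead RGS8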
RGS7-Gao single = RGS7-Galphao binding modulators, confirmation, biochemical, multiplexed bead flow cytometry, single concentration. shares compounds with RGS16-Gao. bead-based flow cytometry RGS7-Galphao binding; actives lie on both sides. response (percent of control binding), % at 10 µM. actives 7.8% (n = 1,700); in the data active = response below about 75% or above about 130%; inactive = in between;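 note: fluorescent Galphao activated with GDP and aluminum fluoride binding bead-coupled RGS7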
RGS16-Gao conf = modulators of RGS16-Galphao protein binding, confirmation, biochemical, single concentration, multiplexed bead flow cytometry | actives 4% (n = 1,700) | AID 1838, 2009 | response (% of control binding), % at 10 µM | bead-based flow cytometry; actives lie on both sides | shares compounds with RGS16-Gao; in the data active = response below about 74% or above about 130%; inactive = in between;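 note: Galphao activated as the GDP aluminium fluoride complex binding bead-coupled RGS16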
RGS4-Gao single = modulators of RGS4-Galphao protein binding, confirmation, biochemical, single concentration, multiplexed bead flow cytometry; shares compounds with RGS16-Gao; actives lie on both sides; binding response (% of control), % at 10 µM; actives 4% (n = 1,700); AID 1840, 2009; in the data active = binding response below about 74% or above about 130%; inactive = in between
RGS19-Gao conf = regulators of RGS19-Galphao binding, confirmation, biochemical, single point, multiplexed bead flow cytometry | actives 5% (n = 1,700) | bead-based flow cytometry RGS19-Galphao binding; actives lie on both sides | shares compounds with RGS16-Gao | response (percent of control binding), % at 10 µM; in the data active = response below about 50% or above about 160%; inactive = in between;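 note: 100% = no compound control and 0% = blank background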
Numbers without * were called inactive; ? = inconclusive; . = no result given; [ ] = remark or other dose. Unless noted, the rule behind the calls is not given here.

SMILES	RGS16-Gao	GSH bead fluor	RGS7-Gao	RGS8-Gao reg	RGS4-Gao reg	Avidin bead fluor	RGS4-Gao HTS	Avidin counter	RGS8-Gao single	RGS7-Gao single	RGS16-Gao conf	RGS4-Gao single	RGS19-Gao conf
Cn1cc(S(=O)(=O)CC(=O)Nc2ccc3c(c2)OCO3)c2ccccc21	115.3	91*	274.6*[activator]	97.5	367.3*[activator]	194*	.	-1.1	99.9	103.2	103.5	102.2	87.0
O=C(COc1nc2ccccc2nc1N1CCOCC1)Nc1cccc(S(=O)(=O)N2CCCCC2)c1	108.0	16	103.4	100.0	99.9	6	.	.	.	.	.	.	.
O=C(CCc1ccccc1)N1CCN(c2ccc([N+](=O)[O-])cc2)CC1	104.9	27	99.2	101.9	102.5	12	.	.	.	.	.	.	.
CCC(Oc1cc(Cl)ccc1Cl)C(=O)NNC(=O)CCC(=O)O (stereo not drawn)	13.3*	11	81.0	60.1	80.0	1	80.0*	-0.4	97.7	103.9	100.1	100.7	84.5
O=C(Cn1ncc2c3ccccc3n(Cc3ccccc3)c2c1=O)NCc1ccco1	93.3	.	?	95.4	93.1	6	.	.	.	.	.	.	.
COc1ccc(C)cc1NC(=O)C(Sc1nnc(Nc2cc(C)ccc2OC)s1)c1ccccc1 (stereo not drawn)	-13.1*	8	7.2*	3.4*	10.6*	-3	.	-2.2	105.5	109.5	106.6	103.7	97.6
COCCN1Cc2cccc(C(=O)NCc3ccccn3)c2C1=O	120.2	14	110.8	108.9	106.0	13	.	.	.	.	.	.	.
Nc1cccc(S(=O)(=O)NC2=NCCC2)c1	393.0	66	114.0	148.7*[activator]	119.0	10	119.0*	.	.	.	.	.	.
O=c1n(-c2ccccc2)c(=O)n2n1CC(O)C2	101.8	20	100.4	100.7	104.6	6	.	.	.	.	.	.	.
COc1ccccc1NC(=O)CC(c1ccc(OC(C)C)cc1)c1ccccc1OC (stereo not drawn)	102.2	19	106.5	104.0	104.1	7	.	.	.	.	.	.	.
CC(C(=O)c1c[nH]c(C(N)=O)c1)c1ncc(C(F)(F)F)cc1Cl (stereo not drawn)	48.5	11	51.5	57.6*	53.4	12	53.4*	-2.4	99.7	100.7	100.6	101.2	96.1
